What was measured:
Assay in all cases: PBM binding z-score (relative to random genomic background probes); higher = stronger binding; sequences stand for … in GC…GCGATTGACAGCGTAGAATGAAGG
[1] = tested on: FXR:RXRa (NR concentration 270 nM, RXRa partner concentration 90 nM)
Outline: (§1)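 Binding z-scores were set against random background probes. The data came from custom Agilent 4×180K protein-binding microarrays carrying double-stranded probes with 34-nt variable regions, incubated 1 h with ligand-free nuclear receptor dimers. Partner-specific antibodies detected binding, and scanned fluorescence was regression-normalized.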

[2] = tested on: LXRa:RXRa (NR concentration 270 nM, RXRa partner concentration 90 nM)
Outline: as §1

[3] = tested on: LXRa homodimer (NR concentration 270 nM)
Outline: as §1

[4] = tested on: LXRb:RXRa (NR concentration 270 nM, RXRa partner concentration 90 nM)
Outline: as §1

[5] = tested on: LXRb homodimer (NR concentration 270 nM)
Outline: as §1

[6] = tested on: PPARa:RXRa (NR concentration 270 nM, RXRa partner concentration 90 nM)
Outline: as §1

[7] = tested on: PPARg:RXRa (NR concentration 180 nM, RXRa partner concentration 90 nM)
Outline: as §1

[8] = tested on: PPARg:RXRa 270nM:90nM, anti-RXR (NR concentration 270 nM, RXRa partner concentration 90 nM)
Outline: as §1

[9] = tested on: PPARg:RXRa 30nM:10nM, anti-RXR (NR concentration 30 nM, RXRa partner concentration 10 nM)
Outline: as §1

[10] = tested on: PPARg:RXRa 90nM:30nM, anti-RXR (NR concentration 90 nM, RXRa partner concentration 30 nM)
Outline: as §1

| Sequence | PBM binding z-score [1] | PBM binding z-score [2] | PBM binding z-score [3] | PBM binding z-score [4] | PBM binding z-score [5] | PBM binding z-score [6] | PBM binding z-score [7] | PBM binding z-score [8] | PBM binding z-score [9] | PBM binding z-score [10] |
| --- | --- | --- | --- | --- | --- | --- | --- | --- | --- | --- |
| AGAATGAGGTTAAGATCTGGGAAACAGAATACAT | 1.95 | 1.82 | -0.135 | 1.51 | -0.0689 | 3.64 | 2.13 | 2.39 | 0.969 | 1.84 |
| ATCTCTAGGTAAAGTTCTGTGAAAGATCGATAGA | 0.326 | 0.57 | 0.294 | 0.0682 | 0.741 | 0.12 | 0.24 | 0.886 | 0.571 | 0.677 |
| TCTTGTAGATCAACCAGGTTAAGAAAGCCTGAGT | 0.429 | 0.506 | -0.188 | 0.429 | -0.277 | 0.901 | -0.376 | 1.51 | 2.7 | 2.07 |
| GCTGCTAGGTCAGGTCGGTCAGCTAACGGGTACG | 1.34 | 1.02 | 0.025 | 0.546 | -0.437 | 1.77 | 0.669 | 1.4 | -0.193 | 0.397 |
| CATCGGAGGACAACAGGAGGTCAGAGCTGCCAGA | 1.42 | 2.43 | 2.12 | 1.91 | -0.192 | 2.39 | 0.842 | 0.724 | -0.516 | 0.267 |
| AGAACGAGGGCAATGAGATGATAGCACGGGTGGC | 0.277 | 0.121 | -0.31 | -0.282 | -0.486 | 1.02 | 1.58 | 0.593 | 0.201 | 0.528 |
| CCTAGCAGGCCAATCTGGGTCACTCACGGCTTGA | 0.571 | 1.17 | -0.195 | 0.493 | -0.78 | 2.81 | 1.85 | 1.92 | -0.256 | 1.18 |
| TGAAAGAGGTTATAAGATCAGGGAACGTTGCAAA | 2.03 | 1.91 | -0.395 | 1.33 | -0.331 | 2.91 | 1.11 | 1.46 | 0.81 | 1.12 |
| ACTCGGAGGACAAAGGTCGGAGCTACGCCAGTGA | 0.927 | 1.18 | -0.439 | 0.689 | -0.291 | 2.9 | 4.62 | 5.7 | 3.54 | 5.62 |
| ATACCAAGGTGATCGTGCGGTCGTTGATACTAAC | 0.823 | 0.293 | 0.286 | -0.0591 | -0.308 | 0.0191 | 0.122 | 0.0521 | -0.564 | -0.232 |
| TCTTGTAGATCAAGCAGGTTAAGTAAGCCTGAGT | 0.318 | 0.3 | -0.426 | 0.29 | -0.426 | 0.576 | -0.618 | 1.2 | 2.3 | 1.78 |
| CCTACTGAGCCAAAGGTCATTGATTCCAATGCTC | 5.45 | 5.55 | 4.66 | 5.13 | 2.18 | 5.53 | 8.72 | 8.74 | 7.32 | 9.2 |
| TCTAGTTGGTCAAAGGTGACACACTCGAAATGCG | 1.46 | 1.67 | 0.489 | 2.08 | 0.376 | 4.71 | 8.48 | 8.54 | 8.19 | 8.69 |
| ATCGAAAGGTCGAGGTGACTATAGAGAAAGGGAA | 4.61 | 3.47 | 0.0804 | 2.68 | 0.167 | 4.72 | 3.8 | 3.74 | 1.66 | 3.09 |
| CATACAGGGTCAGCTAGGCAAGAGTAGGGACGGC | 4.09 | 2.76 | -0.331 | 1.96 | 0.0161 | 4.34 | 3.37 | 3.02 | 0.458 | 1.77 |
| TCTAGTTGGTCAAAGATCACACACTCGAAATGCG | 1.08 | 0.894 | 0.461 | 1.25 | 0.389 | 3.18 | 5.95 | 6.52 | 5.72 | 6.88 |
| AGAATGAGGTTATTAAGACCAGGGAATTGCGGTC | 1.7 | 1.52 | -0.287 | 1.09 | -0.232 | 2.8 | 1.57 | 1.93 | 0.533 | 1.05 |
| TCATACAGGTAAAGGTGAAAGTCGAACGATATGA | 1.17 | 1.57 | 0.0169 | 1.44 | 0.312 | 3.08 | 2.39 | 3.81 | 4.26 | 4.38 |
| CATAGAGGGTCAGCTAGGCCAGAGTAGGGACGGC | 3.11 | 2.04 | -0.237 | 1.37 | 0.495 | 3.45 | 2.23 | 2.06 | 0.47 | 1.23 |
| ACAGAGAGGTGAGTGAAGGTAACTCAGCTGGACG | 0.855 | 0.573 | -0.279 | 0.265 | 0.454 | 1.26 | 0.736 | 0.54 | -0.194 | 0.056 |
| TGTCAAAGTTCAAAGGTAACGCAAGTATCCACAC | 7.39 | 6.39 | 4.52 | 4.83 | 1.75 | 6.18 | 9.31 | 8.11 | 5.51 | 7.89 |
| CAAACTAGGTCAAAGGTCAAATTCGAGCCAACCA | 8.57 | 7.2 | 6.34 | 7.43 | 4 | 7.66 | 14.1 | 11.5 | 12.7 | 14 |
